# Bioassay records deposited in PubChem by University of Pittsburgh Molecular Library Screening Center.
# The entries come from a sample that favours hits as a whole.
# HIV RNase H inh-1 – HIV-1 RT RNase H inhibitors, primary screen, biochemical, fluorescence; inhibition, % at 10 µM; Gag-Pol polyprotein (Human immunodeficiency virus type 1 group M subtype B (isolate …; RT-RNase H RNA/DNA duplex cleavage; AID 565, 2006; 65,000 tested, 1.9% active; in the data active means inhibition above about 50%
# HIV RNase H inh-2 – HIV-1 RT RNase H inhibitors, retest, confirmation, biochemical; inhibition, % at 10 µM; 1,000 tested, 39% active; Recombinant RT RNase H, fluorescent RNA/DNA duplex cleavage; AID 651, 2007; shares compounds with HIV RNase H inh-1; in the data active means inhibition above about 48%; inconclusive means no clear call, values can overlap the other calls
# * = called active by the depositor; ? = inconclusive.
SMILES,HIV RNase H inh-1,others
Cc1ccc(C(=O)CSc2nnc(-c3ccco3)n2CC2CCCO2)cc1 (centres undefined),-1,
Cc1cc2n(n1)C(c1ccccc1Cl)Nc1ccccc1-2 (centres undefined),-13,
O=C1NC(c2ccco2)Nc2sc3c(c21)CCN(Cc1ccccc1)C3 (centres undefined),-1,
O=C(CCC1CCCC1)Nc1ccc(Br)cn1,9,
COc1ccc(OC)c(CCNC(=O)Cn2sc3nc(C)cc(C)c3c2=O)c1,97*,HIV RNase H inh-2=57*
CCOC(=O)CNC(=O)c1cn(CC(C)C)c(=O)c2cc(OC)c(OC)cc12,2,
Cc1ccc(F)c(NC=C2C(=O)OC(C)(C)OC2=O)c1,-28,
COc1ccc(C2=Nn3c(nnc3-c3ccccc3)SC2)cc1OC,-2,
Cc1cccc(-n2ccnc2SCC(=O)Nc2nccs2)c1C,-41,
COc1cc(/C=N/n2cnnc2)ccc1OC(=O)N(C)C,-1,
N#Cc1nc(-c2ccc(OCc3ccc(Cl)cc3)cc2)oc1NCc1cccnc1,76*,HIV RNase H inh-2=65*
O=C1NCCCC2c3c(cc(Br)c(O)c3Br)OC12N1CCOCC1 (centres undefined),22,
CCC(C)(C)n1nnnc1C(c1cc(OC)c(OC)c(OC)c1)N1CCN(c2ccccc2)CC1 (centres undefined),-14,
CC(=O)Nc1ccc(OCC=C(Cl)Cl)cc1,29,
Cc1ccc(OCC(=O)Nc2cccc(-c3nnc(-c4ccccc4)o3)c2)cc1,0,
O=C(c1ccccc1)c1c[nH]c2cc3c(cc2c1=O)OCCO3,-9,
Cc1ccc(-c2noc(CCCC(=O)Nc3cccnc3)n2)cc1,-2,
Cn1c(=O)c2c(SCc3ccccc3)nc(-c3ccco3)nc2n(C)c1=O,52*,HIV RNase H inh-2=13
COc1ccccc1N1CCN(C(c2cccs2)C(C)NC(=O)c2cccs2)CC1 (centres undefined),2,
CCCCOC(=O)Nc1ccc(S(=O)(=O)Nc2cc(C)nc(C)n2)cc1,-2,
O=C(Nc1ccccc1C(F)(F)F)N1CCN(c2ccc3nncn3n2)CC1,-5,
C=CCOc1ccccc1/C=c1\sc2nc(=O)c(C)nn2c1=O,13,
CCOC(=O)Nc1ccc(S(=O)(=O)Nn2cnnc2)cc1,-8,
N#Cc1nc(-c2ccc(OCc3ccccc3)cc2)oc1NCCCn1ccnc1,-13,
O=C(C1CCCN(S(=O)(=O)Cc2ccccc2)C1)N1CCc2ccccc21 (centres undefined),-19,
SMILES,HIV RNase H inh-1,others
O=C1c2ccccc2C(=O)N1SC1CCCCC1,80*,HIV RNase H inh-2=5
N#CC1=C(N)SC2(CCCCC2)SC1c1ccccc1 (centres undefined),59*,HIV RNase H inh-2=22
Cc1ccc2nc(SCC(=O)Nc3cc(C)on3)[nH]c2c1,-2,
O=C(Cc1cc(=O)[nH]c(=O)[nH]1)NCCN1CCOCC1,-4,
COc1ccc(NC(=O)CSc2nnc(CNC(=O)COc3ccc(Cl)cc3)o2)c(OC)c1,-33,
CCN(CC)c1ccc(NC(=O)COc2ccc(C)cc2)cc1,7,
CCCC(=O)Nc1ccc(-c2nc3cc(C)c(C)cc3o2)c(O)c1,58*,
CC(C)CN(C(=O)COC(=O)c1ccc2c(c1)NC(=O)CS2)C1CCS(=O)(=O)C1 (centres undefined),77*,HIV RNase H inh-2=79*
COC(=O)Nc1ccc(S(=O)(=O)N2c3ccccc3CCC2C)cc1 (centres undefined),-7,
CCSc1ccccc1C(=O)Nc1cccnc1,21,
Oc1c(Cl)cc(Cl)c2c1NCCC2,80*,HIV RNase H inh-2=37
O=c1c2ccccc2[se]n1-c1ccccc1,94*,HIV RNase H inh-2=67*
Cc1ccc2c(CC(=O)Nc3nc(C)cs3)coc2c1,-2,
CC1(C)OC(=O)C(=CNC(Cc2c[nH]c3ccccc23)C(=O)O)C(=O)O1 (centres undefined),-13,
COc1cccc(C(=O)Nc2ccccc2N2CCOCC2)c1,-10,
COc1ccccc1/C=c1\sc2nc(-c3cccs3)nn2c1=O,9,
CCOc1ccc(C2CC(=O)NC3=C2C(=O)CCC3)cc1Cl (centres undefined),-14,
COC(=O)C(CCCCNC(=O)OCc1ccccc1)NC(=O)CN (centres undefined),-10,
Cc1ccc(SCc2[nH]nc3c2C(c2ccc(C)o2)C(C#N)=C(N)O3)cc1 (centres undefined),-7,
COC1(c2cc(-c3ccccc3)nc(N)n2)CCCCC1,-5,
O=Nc1c2nc3ccccc3n(O)c-2c2ccccc12,-10,
Fc1ccc2c(c1)nnn2C1CCN(Cc2ccccc2)CC1,-11,
CCc1ccccc1N1C(=O)C2CC(C)=C(C)CC2C1=O (centres undefined),-2,
N#Cc1cc(-c2ccccc2)nn1-c1ccccc1,91*,HIV RNase H inh-2=56*
